The values below come from PubChem BioAssay (NCI).

What all share (experiment): NCI-60 one-dose screen, 48 h (100 = growth as untreated, 0 = no growth, -100 = all killed)
In one experiment the test system is HCT-15 colon. The following applies: 10 µM unless noted.
The next experiment relates to HT29 colon. The following applies: 10 µM unless noted.
A further experiment deals with SNB-75 CNS. The following applies: 10 µM unless noted.
For the next experiment, the system named is SNB-19 CNS. The following applies: 10 µM unless noted.
The subject of a further experiment is U251 CNS. The following applies: 10 µM unless noted.
The next experiment relates to PC-3 prostate. The following applies: 10 µM unless noted.
The next experiment has as its system SK-MEL-5 melanoma. The following applies: 10 µM unless noted.
Another experiment relates to UACC-62 melanoma. The following applies: 10 µM unless noted.
The test system of another experiment is LOX IMVI melanoma. The following applies: 10 µM unless noted.
The next experiment concerns SK-MEL-28 melanoma. The following applies: 10 µM unless noted.
Another experiment concerns SK-MEL-2 melanoma. The following applies: 10 µM unless noted.
Another experiment deals with EKVX NSCLC. The following applies: 10 µM.
The subject of a further experiment is SN12C renal. The following applies: 10 µM unless noted.
A further experiment has as its system UO-31 renal. The following applies: 10 µM unless noted.
Another experiment concerns TK-10 renal. The following applies: 10 µM unless noted.
The subject of the next experiment is ACHN renal. The following applies: 10 µM unless noted.
Another experiment deals with CAKI-1 renal. The following applies: 10 µM unless noted.
The next experiment has as its system MOLT-4 leukemia. The following applies: 10 µM unless noted.
Another experiment relates to A498 renal. The following applies: 10 µM unless noted.
The subject of another experiment is CCRF-CEM leukemia. The following applies: 10 µM.

SMILES strings stand for the structures. About 83,000 compounds went through this panel and 20% of them were active in at least one assay; those are over-represented in the sample as a whole.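 Compound tested at a single concentration for 48 hours in 96-well plates; a percent growth value below 10 was scored as active.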 Unmarked numbers belong to inactive results. Activity calls are given as the source filed them.

In the case of `N#Cc1c(N)nc(Nc2nc3ccccc3[nH]2)nc1-c1ccc(Cl)cc1`, the growth in the experiment on HCT-15 colon is 109%; with HT29 colon, 95.4%; with SNB-75 CNS, 95.1%; with SNB-19 CNS, 107%; with U251 CNS, 97.6%; in the experiment with PC-3 prostate, 94.8%. The growth was 99.9% in the experiment on SK-MEL-5 melanoma; 113% in the experiment on UACC-62 melanoma; 96.2% in the experiment on LOX IMVI melanoma; 115% in the experiment with SK-MEL-28 melanoma; 114% with SK-MEL-2 melanoma; 109% with EKVX NSCLC. For the same molecule, the growth in the experiment with SN12C renal is 111%; in the experiment on UO-31 renal, 82.8%; in the experiment with TK-10 renal it was 109%; in the experiment on ACHN renal it was 101%; in the experiment with CAKI-1 renal, 86.9%; in the experiment with MOLT-4 leukemia it was 84.7%.

Consider `COc1ccc(C2=C/C(=C\c3ccc(Cl)cc3)C(=O)NN2C(=S)NN)cc1`, for which the growth was 104% with HCT-15 colon; 109% in the experiment with HT29 colon; 61.2% with SNB-75 CNS; 103% in the experiment with SNB-19 CNS; 104% in the experiment with U251 CNS; 92.3% in the experiment on PC-3 prostate. For the same molecule, the growth was 97.7% with SK-MEL-5 melanoma; 86.6% in the experiment with UACC-62 melanoma; 101% in the experiment on LOX IMVI melanoma; 113% with SK-MEL-28 melanoma; 97.3% with SK-MEL-2 melanoma; 94.2% in the experiment with EKVX NSCLC. Also, the growth with SN12C renal is 104%; in the experiment on UO-31 renal, 79.6%; in the experiment with TK-10 renal, 129%; in the experiment on ACHN renal, 96.5%; in the experiment on A498 renal, 99.3%; in the experiment with CCRF-CEM leukemia it was 91.6%. In addition, the growth with MOLT-4 leukemia was 97.8%.

As for `[2H]c1nc(=Nc2cc(NC(=O)C=C)c(N(C)CCN(C)C)cc2OC)[nH]c(-c2cn(C([2H])([2H])[2H])c3ccccc23)c1[2H]`, the growth was 1.13% (active) with HCT-15 colon; -3.69% (active) with HT29 colon; 66.9% with SNB-75 CNS; 55.8% in the experiment with SNB-19 CNS; 40.9% in the experiment with U251 CNS; 50.2% with PC-3 prostate. For the same molecule, the growth in the experiment on SK-MEL-5 melanoma was 63.5%; in the experiment with UACC-62 melanoma it was -10.7% (active); with LOX IMVI melanoma, 39.2%; with SK-MEL-28 melanoma it was 37.5%; in the experiment with SK-MEL-2 melanoma it was 55.8%; in the experiment on EKVX NSCLC, 39.7%. The growth in the experiment with SN12C renal was 35.3%; with UO-31 renal, 24.2%; in the experiment on TK-10 renal it was 26.8%; in the experiment with ACHN renal it was 23.3%; with A498 renal, 36.7%; in the experiment with CCRF-CEM leukemia it was 18.4%. In the experiment with MOLT-4 leukemia, the growth was 13.3%.

As to `COC(=O)c1ccc(C(=Nc2ccc(N(C)C(=O)CN3CCN(C)CC3)cc2)c2c(O)[nH]c3ccc(C(=O)OC)cc23)cc1`, the growth with HCT-15 colon was 27%; in the experiment on HT29 colon, 29.7%; in the experiment on SNB-75 CNS, 24.6%; with SNB-19 CNS, 55.3%; with U251 CNS, 29%; with PC-3 prostate it was 28.8%. Further, the growth in the experiment with SK-MEL-5 melanoma is 36.4%; in the experiment with UACC-62 melanoma, 42.7%; in the experiment with LOX IMVI melanoma, 38.5%; with SK-MEL-28 melanoma, 50.4%; in the experiment on SK-MEL-2 melanoma, 47.7%; with EKVX NSCLC, 64.3%. Besides, the growth was 17.3% in the experiment on SN12C renal; 38.3% in the experiment with UO-31 renal; 51.7% with TK-10 renal; 18.6% in the experiment with ACHN renal; 11.9% in the experiment on CAKI-1 renal; 18.2% in the experiment with A498 renal. Further, in the experiment on MOLT-4 leukemia, the growth is 14.8%.

`C[C@]12CC[C@H]3[C@@H](CC[C@H]4C[C@@H](O)CC[C@@]43C)[C@@H]1CC(=O)C2`: the growth was 100% in the experiment with HCT-15 colon; 96.9% in the experiment on HT29 colon; 98.2% in the experiment with SNB-75 CNS; 100% with SNB-19 CNS; 97.6% in the experiment on U251 CNS; 99.7% in the experiment with PC-3 prostate. Moreover, the growth with SK-MEL-5 melanoma is 111%; with UACC-62 melanoma, 87.6%; with LOX IMVI melanoma, 102%; with SK-MEL-28 melanoma, 113%; in the experiment on SK-MEL-2 melanoma, 103%; with EKVX NSCLC it was 96.9%. For the same molecule, the growth in the experiment on SN12C renal is 101%; in the experiment with UO-31 renal it was 84.1%; in the experiment with TK-10 renal, 94.2%; with ACHN renal, 100%; in the experiment with CAKI-1 renal, 87.6%; with MOLT-4 leukemia, 85.7%.

As for `COc1ccc(-c2cn3ccnc3c(-c3ccc4ncn(C5CCCCC5)c4c3)n2)cc1`, the growth with HCT-15 colon is 21.2%; with HT29 colon, 7.49% (active); in the experiment on SNB-75 CNS it was -26.3% (active); in the experiment with SNB-19 CNS it was 31.6%; in the experiment on U251 CNS, 19.1%; in the experiment on PC-3 prostate it was 4.78% (active). Besides, the growth is 7.7% (active) with SK-MEL-5 melanoma; 34.8% in the experiment with UACC-62 melanoma; 30.4% in the experiment with LOX IMVI melanoma; 52.3% in the experiment with SK-MEL-28 melanoma; 5.74% (active) with SK-MEL-2 melanoma; 43.4% in the experiment with EKVX NSCLC. The growth is 36.4% with SN12C renal; 38.5% in the experiment with UO-31 renal; 81.5% with TK-10 renal; 39% with ACHN renal; -12.3% (active) with A498 renal; 6.73% (active) in the experiment with CCRF-CEM leukemia. In the experiment on MOLT-4 leukemia, the growth was 17.2%.

As for `COC(=O)c1ccc2[nH]c(O)c(C(=Nc3ccc(N(C)C(=O)CN4CCN(C)CC4)cc3)c3ccc(N)cc3)c2c1`, the growth was 99.4% in the experiment on HCT-15 colon; 42.6% in the experiment with HT29 colon; 42.5% in the experiment with SNB-75 CNS; 83.9% in the experiment with SNB-19 CNS; 82.2% in the experiment with U251 CNS; 83.4% in the experiment on PC-3 prostate. Moreover, the growth is 85.2% with SK-MEL-5 melanoma; 110% in the experiment with UACC-62 melanoma; 74.6% in the experiment on LOX IMVI melanoma; 87.1% with SK-MEL-28 melanoma; 93.1% with SK-MEL-2 melanoma; 95.5% in the experiment with EKVX NSCLC. For the same molecule, the growth is 50.4% with SN12C renal; 75.6% in the experiment on UO-31 renal; 76.4% in the experiment on TK-10 renal; 94.7% in the experiment on ACHN renal; 63.9% in the experiment with CAKI-1 renal; 92.7% in the experiment with A498 renal. Moreover, the growth in the experiment with MOLT-4 leukemia was 52.3%.

`COc1ccc(/C=C(/C(=O)N2CCCCC2)c2cc(OC)c(OC)c(OC)c2)cc1`: the growth is 26.8% in the experiment with HCT-15 colon; 5.67% (active) with HT29 colon; -15.6% (active) in the experiment on SNB-75 CNS; 32% in the experiment with SNB-19 CNS; 26% with U251 CNS; 12.4% in the experiment on PC-3 prostate. Besides, the growth was 26.8% in the experiment on SK-MEL-5 melanoma; 36.5% in the experiment with UACC-62 melanoma; 36.5% in the experiment on LOX IMVI melanoma; 54.1% with SK-MEL-28 melanoma; 28.5% with SK-MEL-2 melanoma; 42.5% with EKVX NSCLC. For the same molecule, the growth is 39.2% with SN12C renal; 48.2% in the experiment with UO-31 renal; 77.3% in the experiment with TK-10 renal; 49% with ACHN renal; -2.33% (active) with A498 renal; 14.1% in the experiment with CCRF-CEM leukemia. For the same molecule, the growth in the experiment on MOLT-4 leukemia is 30.9%.
